The panel holds about 79,000 compounds, 15% with a hit somewhere; the sample as a whole holds those more often. Values without a mark were called inactive. The source made the active and inactive calls. Cut-off read from the data, not from the text of the source: active = growth inhibition above about 70%; inactive = the rest.

The test in a line: NCI Yeast Anticancer Drug Screen. Data for the mlh1 rad18 strain (AID 175). Particulars: S. cerevisiae mlh1 rad18 strain growth inhibition; at 50.0 µM; hits give high values. Summed up:
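Growth inhibition of the yeast strain was measured after compound exposure and expressed relative to vehicle-treated controls. The strain carries defined defects in DNA damage repair.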
In the case of `COc1cc(C(C#N)NNc2nc(C)cc(=O)[nH]2)cc(OC)c1OC` (stereo not given), the growth inhibition was -12.9%.

For `CCOC(=O)NC(=O)c1cn(CCN2CCN(C(=O)CCCCCCCCCCC(=O)N3CCN(CCn4cc(C(=O)NC(=O)OCC)c(=O)[nH]c4=O)CC3)CC2)c(=O)[nH]c1=O`, the growth inhibition is 8.55%.

`O=C(O)c1ccc(Cl)c(C(=O)O)c1`: the growth inhibition is 11.8%. Under `COc1ccc2nc(N/N=C/C(C)=N/Nc3cc(C)c4cc(OC)ccc4n3)cc(C)c2c1` stands -23.2%; under `CC1(C)OC2C(O1)[C@H]1OC(C(Cl)(Cl)Cl)=N[C@H]1C(I)[C@H]2N1C(=O)c2ccccc2C1=O` (stereo not given in full), 3.55%. The same measure for `COc1cc(C(=O)C(C=O)c2ccccc2)c([N+](=O)[O-])cc1OC` (stereo not given): 23.1%; for `COC1OC2COC(c3ccccc3)OC2C(N=[N+]=[N-])C1O` (stereo not given): 2.2%; for `CC(C)CC(O)(CC(C)C)C(CCC(=O)Nc1ccccc1)C(=O)Nc1ccccc1` (stereo not given): 7.6%. Under `CC1=Nc2ccccc2C1(C)C` stands 9.3%; under `Nc1ncnc2c1[nH]c(=S)n2C1OC(CO)C(O)C1O` (stereo not given), 0.15%.

Turning to `CC(C)(C)OC(=O)Cc1ccc2c(ccn2Cc2ccccc2)c1`, the growth inhibition is -20%. Under `CC(=O)Nc1c(Cl)cc2c(c1Cl)Cc1cc(N(C)C)ccc1-2` stands -9.25%; under `Cc1ccc(C2(c3ccc(C)cc3)OCC(C)(CBr)CO2)cc1`, -14.5%; under `COC(=O)N/N=C(\C)CC(=O)Nc1ccc(Cl)cc1`, -43.7%. With `CC1C(C)(C)P(=O)(OCCOP2(=O)C(C)(C)C(C)C2(C)C)C1(C)C` (stereo not given), the growth inhibition is 7.25%. Under `CC(=O)NC(Cc1cccc2ccccc12)C(=O)O` (stereo not given) stands -6.45%; under `c1ccc(N=C2CCCCCC2)cc1`, -6.7%. For `COc1cc2cc3c4cc(OC)c(OC)cc4cc[n+]3cc2cc1OC`, the growth inhibition was -68%.

For `CCN(CC)c1ccc2cc(C(=O)Nc3nc(C45CC6CC(CC(C6)C4)C5)cs3)c(=O)oc2c1`, the growth inhibition is -16.1%. Take `O=C(NCCCN1CCCCCC1)C(c1ccccc1)C1CCCCC1` (stereo not given): the growth inhibition is 36.1%. The same measure for `CC1(C)N=C(N)N=C(N)N1c1ccc(C(F)(F)F)cc1`: 29.4%; for `CC(Cc1ccccc1)NC(=O)CCCN1C(=O)c2ccccc2C1=O` (stereo not given): -5.15%; for `CCSc1nc(C)nc2c1cnn2-c1ccccc1`: 1.95%. The same measure for `CC1(C)OC[C@@H](O)[C@H](Br)CO1`: -28.1%; for `COc1ccc2cc3n(cc-2c1=O)CCc1cc2c(cc1-3)OCO2`: 1.45%. The same measure for `N#CCCCN1CCOCC1`: 3.6%; for `CC(=O)C1(C)CCC2C3CCC4=CC(=O)CCC4=C3CCC21C` (stereo not given): 23.6%; for `CC(C)(C)/[N+]([O-])=C/C1(C2(/C=[N+](\[O-])C(C)(C)C)Cc3ccccc3C2=O)Cc2ccccc2C1=O` (stereo not given): 31.9%. Take `COC(=O)/C=C/C(=N/N(C)c1ccccc1)c1ccccc1`: the growth inhibition was -5.15%.

Regarding `NCCC(=O)NCCSSCCNC(=O)CCN`, the growth inhibition is 15.1%. The same measure for `O=C(NCCCNCCCCNCCCNC(=O)C(F)(F)F)C(F)(F)F`: 3.3%; for `O=C(CCC(=O)Nc1cc(Cl)ccc1Cl)CC(=O)c1ccc(Cl)cc1`: -6.75%; for `S=C1NC(/C=C/c2ccccc2)Nc2ccccc21` (stereo not given): 88.2% (active). Under `O=C(Nc1cc(Br)c2cccc3c2c1CC3)c1ccccc1` stands -0.95%; under `CN(C)CC(c1ccccc1)C(O)(c1ccccc1)c1ccccc1` (stereo not given), 3.05%; under `Clc1ccccc1CSc1cc(SCc2ccccc2Cl)nc(SCc2ccccc2Cl)n1`, 22%.

For `CC(C)=CCC(C)C`, the growth inhibition was -3.85%. For the compound `CCC(=O)NC1CCCCC1`, the growth inhibition was 1.4%. Turning to `O=C(c1ccccc1)C(c1ccccc1)N(CCO)CCO` (stereo not given), the growth inhibition was -17.3%. The same measure for `O=c1[nH]c2ccccc2c(N=Cc2ccccc2)c1-c1ccccc1`: -0.4%.

Values taken from PubChem BioAssay (NCI).
